Source: article PMC8384837, “Expanding the binding specificity for RNA recognition by a PUF domain”

Legend:
Test in all cases: yeast three-hybrid, YBZ-1, SC-Leu-His + 0.5 mM 3-AT, 4 days
Conditions in all cases: tags: N-Gal4 AD-HA kept; label: inside an RPR1-promoter hybrid RNA with tandem MS2 sites; ssRNA
PUM1 PUF domain R5-KTN = PUM1 PUF domain R5-KTN (Homo sapiens, UniProt Q14671 828-1176, C1007K;R1008T;Q1011N)
Method in brief: (§1)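 Each repeat of the Pumilio-1 PUF domain was randomized at its three base-contacting residues, and these libraries were co-expressed from a centromeric plasmid with matching RNA elements in strain YBZ-1. After four days on SC-Leu (input) or SC-Leu-His + 0.5 mM 3-AT (selection), the repeat regions were PCR-amplified and Illumina-sequenced. The interaction score compares variant frequency between input and selection as a log change, computed in log2 with a pseudocount of 1 for absent variants.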

PUM1 PUF domain R4-LHQ = PUM1 PUF domain R4-LHQ (Homo sapiens, UniProt Q14671 828-1176, N971L)
Method in brief: as §1

PUM1 PUF domain R4-HNS = PUM1 PUF domain R4-HNS (Homo sapiens, UniProt Q14671 828-1176, N971H;H972N;Q975S)
Method in brief: as §1

PUM1 PUF domain R3-VRI = PUM1 PUF domain R3-VRI (Homo sapiens, UniProt Q14671 828-1176, C935V;Q939I)
Method in brief: as §1

PUM1 PUF domain R4-RLF = PUM1 PUF domain R4-RLF (Homo sapiens, UniProt Q14671 828-1176, N971R;H972L;Q975F)
Method in brief: as §1

PUM1 PUF domain R7-IMG = PUM1 PUF domain R7-IMG (Homo sapiens, UniProt Q14671 828-1176, S1079I;N1080M;E1083G)
Method in brief: as §1

PUM1 PUF domain R2-LWF = PUM1 PUF domain R2-LWF (Homo sapiens, UniProt Q14671 828-1176, N899L;Y900W;Q903F)
Method in brief: as §1

PUM1 PUF domain R5-NLL = PUM1 PUF domain R5-NLL (Homo sapiens, UniProt Q14671 828-1176, C1007N;R1008L;Q1011L)
Method in brief: as §1

PUM1 PUF domain R1-RCL = PUM1 PUF domain R1-RCL (Homo sapiens, UniProt Q14671 828-1176, S863R;R864C;Q867L)
Method in brief: as §1

PUM1 PUF domain R1-KPC = PUM1 PUF domain R1-KPC (Homo sapiens, UniProt Q14671 828-1176, S863K;R864P;Q867C)
Method in brief: as §1

Chain of PUM1 PUF domain R5-NLL (Q14671 828-1176 C1007N/R1008L/Q1011L): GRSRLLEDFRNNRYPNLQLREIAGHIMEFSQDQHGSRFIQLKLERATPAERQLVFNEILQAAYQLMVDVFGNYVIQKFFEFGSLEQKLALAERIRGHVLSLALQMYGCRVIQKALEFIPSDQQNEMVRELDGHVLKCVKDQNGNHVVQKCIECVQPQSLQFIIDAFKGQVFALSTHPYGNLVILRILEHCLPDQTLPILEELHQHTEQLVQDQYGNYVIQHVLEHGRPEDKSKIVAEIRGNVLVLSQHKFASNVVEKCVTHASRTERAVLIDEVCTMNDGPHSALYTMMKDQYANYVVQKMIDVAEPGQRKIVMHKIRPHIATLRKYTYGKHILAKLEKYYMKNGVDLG
Chain of PUM1 PUF domain R5-KTN (Q14671 828-1176 C1007K/R1008T/Q1011N): as the sequence (Q14671 828-1176 C1007N/R1008L/Q1011L) above, with N180K, L181T, L184N counted along it
Chain of PUM1 PUF domain R7-IMG (Q14671 828-1176 S1079I/N1080M/E1083G): as the sequence (Q14671 828-1176 C1007N/R1008L/Q1011L) above, with N180C, L181R, L184Q, S252I, N253M, E256G counted along it

Sequence: GGCUAGAACUAGUGGAUCCCCCGGCGCCCGGCGGCUCGAGCCCGGGUAAGUGUCAAUAGUCUGCAUGCCGCCGGGCGCCAUGCCUGCAGGUCGACUCUAGAAAACAUG
- binding signal (PUM1 PUF domain R5-KTN): 3.79 log2 enrichment (interaction score)

Sequence: GGCUAGAACUAGUGGAUCCCCCGGCGCCCGGCGGCUCGAGCCCGGGUAAGUGUAUAUAGUCUGCAUGCCGCCGGGCGCCAUGCCUGCAGGUCGACUCUAGAAAACAUG
- binding signal (PUM1 PUF domain R4-LHQ): 6.92 log2 enrichment (interaction score)
- binding signal (PUM1 PUF domain R4-HNS): 4.08 log2 enrichment (interaction score)

Sequence: GGCUAGAACUAGUGGAUCCCCCGGCGCCCGGCGGCUCGAGCCCGGGUAAGUGUAAAUAGUCUGCAUGCCGCCGGGCGCCAUGCCUGCAGGUCGACUCUAGAAAACAUG
- binding signal (PUM1 PUF domain R4-HNS): 1.42 log2 enrichment (interaction score)
- binding signal (PUM1 PUF domain R3-VRI): 4.31 log2 enrichment (interaction score)
- binding signal (PUM1 PUF domain R4-RLF): 4.74 log2 enrichment (interaction score)

Sequence: GGCUAGAACUAGUGGAUCCCCCGGCGCCCGGCGGCUCGAGCCCGGGUAAGUUUAAAUAGUCUGCAUGCCGCCGGGCGCCAUGCCUGCAGGUCGACUCUAGAAAACAUG
- binding signal (PUM1 PUF domain R7-IMG): 3.68 log2 enrichment (interaction score)

Sequence: GGCUAGAACUAGUGGAUCCCCCGGCGCCCGGCGGCUCGAGCCCGGGUAAGUGUAAAAAGUCUGCAUGCCGCCGGGCGCCAUGCCUGCAGGUCGACUCUAGAAAACAUG
- binding signal (PUM1 PUF domain R2-LWF): 6.96 log2 enrichment (interaction score)

Sequence: GGCUAGAACUAGUGGAUCCCCCGGCGCCCGGCGGCUCGAGCCCGGGUAAGUGUUAAUAGUCUGCAUGCCGCCGGGCGCCAUGCCUGCAGGUCGACUCUAGAAAACAUG
- binding signal (PUM1 PUF domain R5-NLL): 2.94 log2 enrichment (interaction score)

Sequence: GGCUAGAACUAGUGGAUCCCCCGGCGCCCGGCGGCUCGAGCCCGGGUAAGUGUAAAUCGUCUGCAUGCCGCCGGGCGCCAUGCCUGCAGGUCGACUCUAGAAAACAUG
- binding signal (PUM1 PUF domain R1-RCL): 3.05 log2 enrichment (interaction score)

Sequence: GGCUAGAACUAGUGGAUCCCCCGGCGCCCGGCGGCUCGAGCCCGGGUAAGUGUAAAUUGUCUGCAUGCCGCCGGGCGCCAUGCCUGCAGGUCGACUCUAGAAAACAUG
- binding signal (PUM1 PUF domain R1-KPC): 4.34 log2 enrichment (interaction score)

Sequence: GGCUAGAACUAGUGGAUCCCCCGGCGCCCGGCGGCUCGAGCCCGGGUAAGUGUAAUUAGUCUGCAUGCCGCCGGGCGCCAUGCCUGCAGGUCGACUCUAGAAAACAUG
- binding signal (PUM1 PUF domain R3-VRI): 0.57 log2 enrichment (interaction score)

Sequence: GGCUAGAACUAGUGGAUCCCCCGGCGCCCGGCGGCUCGAGCCCGGGUAAGUGUAAACAGUCUGCAUGCCGCCGGGCGCCAUGCCUGCAGGUCGACUCUAGAAAACAUG
- binding signal (PUM1 PUF domain R2-LWF): 1.17 log2 enrichment (interaction score)
